The campaign covered roughly 340,000 compounds. About 1,300 (0.38%) were called active.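 Rule for the calls: active = maximum activity change below -70%; inconclusive = maximum activity change between -70% and -50%; inactive = maximum activity change above -50%.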 The entries come from a sample that favours actives as a whole.
% is set by controls: 0 for no effect and ±100 for the full control effect.

Chain of Voltage-gated inwardly rectifying potassium channel KCNH2 (Homo sapiens) (Q12809 whole entry, looked up): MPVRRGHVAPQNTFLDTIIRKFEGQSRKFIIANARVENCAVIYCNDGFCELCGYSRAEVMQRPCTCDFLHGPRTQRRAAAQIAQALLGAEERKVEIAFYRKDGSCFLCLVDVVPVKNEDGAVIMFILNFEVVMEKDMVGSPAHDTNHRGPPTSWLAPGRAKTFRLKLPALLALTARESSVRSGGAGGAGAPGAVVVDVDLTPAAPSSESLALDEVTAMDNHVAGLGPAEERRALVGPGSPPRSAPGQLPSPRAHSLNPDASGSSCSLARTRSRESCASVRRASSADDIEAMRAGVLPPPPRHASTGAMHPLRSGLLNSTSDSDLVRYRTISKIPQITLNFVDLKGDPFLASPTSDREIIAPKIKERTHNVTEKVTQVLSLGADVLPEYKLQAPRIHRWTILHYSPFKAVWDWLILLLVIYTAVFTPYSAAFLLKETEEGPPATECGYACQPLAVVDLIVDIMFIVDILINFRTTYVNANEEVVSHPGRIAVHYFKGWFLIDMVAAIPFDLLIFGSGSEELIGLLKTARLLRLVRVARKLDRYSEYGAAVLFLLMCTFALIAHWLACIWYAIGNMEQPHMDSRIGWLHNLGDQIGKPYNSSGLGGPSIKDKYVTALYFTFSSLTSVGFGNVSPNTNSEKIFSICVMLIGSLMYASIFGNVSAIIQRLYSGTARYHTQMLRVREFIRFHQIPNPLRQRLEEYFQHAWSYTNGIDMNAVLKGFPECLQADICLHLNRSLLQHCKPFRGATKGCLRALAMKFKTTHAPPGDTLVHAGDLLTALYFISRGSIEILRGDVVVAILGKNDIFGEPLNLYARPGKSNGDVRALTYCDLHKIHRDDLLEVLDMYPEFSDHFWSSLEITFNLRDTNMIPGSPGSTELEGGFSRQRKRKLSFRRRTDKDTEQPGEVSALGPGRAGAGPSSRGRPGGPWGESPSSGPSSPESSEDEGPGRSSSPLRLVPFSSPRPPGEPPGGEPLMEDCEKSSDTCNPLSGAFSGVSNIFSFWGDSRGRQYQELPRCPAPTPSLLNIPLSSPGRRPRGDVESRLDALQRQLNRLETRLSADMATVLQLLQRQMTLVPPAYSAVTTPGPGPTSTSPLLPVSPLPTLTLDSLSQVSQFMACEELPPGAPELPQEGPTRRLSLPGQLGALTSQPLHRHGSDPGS

This experiment concerns the target Voltage-gated inwardly rectifying potassium channel KCNH2 (Homo sapiens) (UniProt Q12809). Put plainly: qHTS for Inhibitors of KCHN2 3.1: Wildtype qHTS. Particulars: U2OS, BacMam KCNH2, thallium flux FluxOr; at 1.84 µM; stronger effect = lower value. Put shortly: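 U2OS cells transduced with wild-type KCNH2 virus are loaded with FluxOr dye for 45 min, and thallium flux is measured in kinetic reads before and after stimulation buffer. Rate constants are normalized to DMSO controls.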
For `CC(C)CC(=O)NC(=S)Nc1cc(C(=O)O)ccc1Cl`, the activity change was -19.3% (inactive). Next, `COc1cc2[nH]c(=O)n(Cc3ccc(C(=O)NC4CCN(Cc5ccccc5)CC4)cc3)c(=O)c2cc1OC`: -9.69% (inactive). As to `CC1(C)Cc2cccc(OCC(N)=O)c2O1`, the activity change was -15.1% (inactive). The same measure for `CCCOc1cccc(C(=O)Nc2nnn(CCC)n2)c1`: -113% (active); for `CCN(CC)C(=O)C1=C(C)N(Cc2ccc(C(C)(C)C)cc2)C(=O)C(CC(=O)NCc2cccc3ccccc23)C1` (stereo unspecified): -4.42% (inactive). With `Cc1nn(C)c(Cl)c1CN1CCC(n2nccc2NC(=O)C2CCCC2)CC1`, the activity change was 26.5% (inactive). The same measure for `O=C(COC(=O)Cc1ccc(Cl)cc1Cl)NCc1ccco1`: 5.01% (inactive); for `O=C(CN1CCN(C(=O)c2cccc(F)c2)CC1)Nc1ccccc1F`: 4.68% (inactive).

Regarding `COC(=O)Cn1nc(-c2ccccc2)c2cc(Cl)ccc21`, the activity change was -4.79% (inactive). Regarding `Cn1c(CNC(=O)c2ccccc2F)nnc1SCc1ccc(F)cc1`, the activity change was 6.63% (inactive). For `COc1ccc(CN2C[C@H]3CON(C)[C@H]3C[C@H]2c2ccc(-c3cccc(F)c3)cc2)cc1`, the activity change was -20.5% (inactive). For the molecule `Cc1csc(=O)n1CCC(=O)OCC(=O)Nc1ccc(N2CCOCC2)cc1`, the activity change is -7.46% (inactive). Regarding `Cn1c(CCN2CCN(c3ccccn3)CC2)nc2cc(NS(=O)(=O)c3ccc(F)cc3)ccc21`, the activity change was -20.6% (inactive).

Consider `C=CCn1nc(C(=O)OCC)cc1-c1sc(NC(=O)c2ccccc2)nc1C`, for which the activity change was 41.9% (inactive). Regarding `COc1ccc(S(=O)(=O)N2CCN(CC(=O)N3CCNC3=O)CC2)cc1OC`, the activity change is -3.77% (inactive). The same measure for `Cc1cccc(C)c1OCC(O)CN1CCCCC1` (stereo unspecified): -71.1% (active); for `CC1CN(C(=O)CCC(=O)NCc2cccnc2)c2ccccc2O1` (stereo unspecified): -2.13% (inactive); for `CC(C)CC(=O)NC(=S)NCc1ccccc1`: -84.2% (active). Consider `CCOC(=O)CNC(=O)CN1C(=O)CCSc2ccccc21`, for which the activity change was 10.6% (inactive). In the case of `c1ccc(Cn2nnc3c(NCC4CC4)ncnc32)cc1`, the activity change was -10.7% (inactive). The same measure for `Cc1ccc(OCCC(=O)Nc2ccc(S(=O)(=O)Nc3nccs3)cc2)cc1`: 4.09% (inactive). Next, `COc1ccc(CN2CCC(c3nc4ccc(Cl)cc4[nH]3)CC2)cc1`: -96.7% (active); `COc1ccc(NC(=O)N2CCCC2C(=O)NCc2ccccc2Cl)cc1` (stereo unspecified): -3.26% (inactive). Next, `COc1ccc(C=C2CCC3C(CCCC34OCCO4)C2=O)cc1` (stereo unspecified): 7.34% (inactive); `CCOC(=O)C1CCN(C(=O)c2ccc3c(=O)n4nc(Nc5ccccc5CC)sc4nc3c2)CC1`: -22.8% (inactive). As to `c1ccc(C2c3[nH]c4ccccc4c3CCN2Cc2cccn2-c2cccnc2)nc1` (stereo unspecified), the activity change was 5.67% (inactive). Take `CCOc1ccc(C2c3[nH]c4ccccc4c3CCN2Cc2cccn2-c2ncccn2)cc1` (stereo unspecified): the activity change was -74.4% (active). The same measure for `Cc1ccc(S(=O)(=O)N2C[C@@H](C)[C@]3(C2)[C@H](O)[C@H](OC(=O)NCc2ccccc2)C[C@H]2C(=O)N(c4ccccc4)C(=O)[C@H]23)cc1`: -2.73% (inactive); for `Cc1cccc(C(=O)NC2CCN(CC(=O)Nc3cccc(Cl)c3)CC2)c1`: 47.4% (inactive).

`CC(OC(=O)c1cccnc1Cl)C(=O)NC1CCCCC1` (stereo unspecified): the activity change is 10.4% (inactive). On to `CCC(=O)N1CCN(c2ccccc2NC(=O)COc2cccc(C)c2C)CC1`, for which the activity change is -214% (active). Next, `C[C@@H]1Cn2cnc(C(=O)Nc3ccc(CNC(=O)OC(C)(C)C)cc3)c2C(=O)N1`: 1.51% (inactive); `O=C(NCCN1CCOCC1)c1ccc2c(c1)N(Cc1cccc(Cl)c1)C(=O)c1ccccc1S2(=O)=O`: 2.54% (inactive).

With `O=C(CN1CCN(CC(=O)Nc2ccc3c(c2)OCO3)CC1)Nc1ccc(F)cc1`, the activity change was -129% (active). Next, `O=C(NCc1nnnn1-c1ccc(Cl)cc1)c1ccc2c(c1)OCO2`: -76.9% (active). Next, `Clc1ccc(-c2cc(-c3ccccn3)on2)c(Cl)c1`: -93.1% (active).

Regarding `CNC(=O)NC(=O)C(C)N1CCN(C/C=C/c2ccccc2)CC1` (stereo unspecified), the activity change is 16.2% (inactive). Consider `O=C(Oc1ccccc1)c1ccc2nccnc2c1`, for which the activity change was -169% (active). Turning to `Cc1ccc(S(=O)(=O)NN=C2CC(C)(C)CC(=O)C2(C)C)cc1`, the activity change is -3.73% (inactive). In the case of `CCOc1ccc(NC(=O)N2CCN(CC)CC2)cc1`, the activity change was 0.628% (inactive). Turning to `O=C(Nc1cccn(Cc2c(Cl)cccc2Cl)c1=O)c1ccc(Cl)cc1`, the activity change was -350% (active). Next, `CN(C)CCN(C(=O)CN1C(=O)c2ccccc2C1=O)c1nc2cc3c(cc2s1)OCCO3`: 8.23% (inactive); `CCCCNc1nc2ccccc2nc1NS(=O)(=O)c1cccs1`: -1.02% (inactive); `COc1ccc(-c2ccc(CN3C(C(C)C)C(=O)N(Cc4cn(CC5CCCCC5)nn4)CCS3(=O)=O)cc2)cn1` (stereo unspecified): 6.66% (inactive). The same measure for `COCC(=O)Nc1c(C(=O)N2CCCC2)oc2ccccc12`: -3.28% (inactive). The same measure for `Cc1nc2nc[nH]n2c(=O)c1NC(=O)c1cccc(OCC(C)C)c1`: -180% (active).

As to `Cc1ccc([C@H]2C[C@H](O)[C@@H](n3cc(COC(=O)c4ccccc4)nn3)CN2C(=O)C2CCCCC2)cc1`, the activity change was -0.947% (inactive). The same measure for `CN(C)/C=C(/C(=O)c1ccccc1)S(=O)(=O)c1ccc(Cl)cc1`: -7.44% (inactive). Consider `C[C@@H]1CN([C@H](C)CO)C(=O)CCCn2cc(nn2)CO[C@H]1CN(C)S(C)(=O)=O`, for which the activity change was -23.5% (inactive). The same measure for `COc1ccc(-n2c(-c3ccc(Cl)cc3)n[nH]c2=S)c(OC)c1`: -22.5% (inactive); for `CCC(C)NC(=O)c1ccc(N2CCC3(CC2)OCCO3)c([N+](=O)[O-])c1` (stereo unspecified): -3.92% (inactive); for `O=C(O)c1c(NC(=O)N2CCCC2)sc2c1CCCC2`: 0.0561% (inactive).

`CO/N=C/c1ccc(N2CCN(C(=O)c3cccc(Cl)c3)CC2)c([N+](=O)[O-])c1`: the activity change is -11.9% (inactive). On to `O=C(COc1ccc(Cl)cc1Cl)N/N=C/c1ccccn1`, for which the activity change is -7.76% (inactive).

With `O=C(Nc1ccnn1C1CCN(C/C=C/c2ccc(F)cc2)CC1)C1CCCC1`, the activity change was -105% (active). The same measure for `Cc1ccc(S(=O)(=O)/N=C2\C=C(NS(=O)(=O)c3ccc(C)cc3)C(=O)c3ccccc32)cc1`: 1.35% (inactive). As for `CSc1ncnc2c1ncn2CCCNCc1cccs1`, the activity change was 6.63% (inactive). On to `Cc1nc2ccccc2n1CC(O)c1ccccc1` (stereo unspecified), for which the activity change was -1.47% (inactive).

With `O=C(COC(=O)CCc1c[nH]c2ccccc12)Nc1cccc(Cl)c1`, the activity change is -8.07% (inactive). Next, `COc1ccc(C[C@H]2CN3C(=NC[C@H]3C)N2CCNC(=O)CCC2CCCCC2)cc1`: -97.2% (active); `Fc1ccc2[nH]c3c(N4CCN(Cc5ccc6c(c5)OCO6)CC4)ncnc3c2c1`: 22.8% (inactive). The same measure for `Cc1cc(C)c2cc(C#N)c(N3CCNCC3)nc2c1`: 31.7% (inactive); for `CCc1cccc(CC)c1N1C(=O)CC(Sc2ccccc2N)C1=O` (stereo unspecified): -0.824% (inactive); for `Cc1ccc(-c2ccc(C3=CC(=O)CC(C)(C)C3=O)cc2)cc1`: -2.66% (inactive). In the case of `CN(C)C(CNC(=O)c1cc(Br)c(Br)s1)c1ccco1` (stereo unspecified), the activity change is 6.08% (inactive). For the molecule `COC(=O)c1ccc(OC(=O)c2cnccn2)cc1`, the activity change is -0.0992% (inactive). The same measure for `Clc1ccc(COn2c(-c3ccc(Cl)cc3Cl)nc3ncccc32)cc1`: 1.98% (inactive); for `O=C(O)c1ccccc1Cc1ccc(F)c2ccccc12`: 3.97% (inactive). Take `CC1CCc2[nH]c3ccc(C(=O)N(C)CC(=O)Nc4cccc(F)c4)cc3c2C1` (stereo unspecified): the activity change was 2.89% (inactive). Take `C[C@@H]1CN([C@H](C)CO)C(=O)CCCn2cc(nn2)CO[C@H]1CN(C)S(=O)(=O)c1ccc(Oc2ccccc2)nc1`: the activity change is 10.5% (inactive). In the case of `Cc1ccccc1C#CC1=CC(=O)CC(C)(C)C1`, the activity change is 11% (inactive). For the molecule `CC1(C)CC(=O)C=C(c2ccc(COC(=O)c3cc(F)cc(F)c3)cc2)C1=O`, the activity change is -3.02% (inactive). The same measure for `COc1ccc(SC[C@H](Cc2ccccc2)N2CCN(CCc3ccccc3)CCC2=O)cc1`: -108% (active); for `CCN1CCCC1Cn1cnc2c([nH]c3cc(OC)ccc32)c1=O` (stereo unspecified): 0.665% (inactive); for `CCOC(=O)C(C(=O)c1ccccc1)C(c1ccccc1)c1nccc2ccccc12` (stereo unspecified): 3.11% (inactive). Next, `CC(C)CC1C(=O)N(Cc2cn(Cc3ccco3)nn2)CCS(=O)(=O)N1Cc1ccc(-c2ccc(Cl)c(Cl)c2)cc1` (stereo unspecified): -32.9% (inactive); `CC1CN(C(=O)CCC(=O)NCCCN2CCC(Cc3ccccc3)CC2)c2cc(Cl)ccc2O1` (stereo unspecified): -88.2% (active). In the case of `COC(=O)C[C@H]1C[C@@H]2c3cc(N(C)C)ccc3O[C@@H]2[C@H](CO)O1`, the activity change is -11.4% (inactive). The same measure for `CCCn1nnc(NC(=O)COc2ccc(CC)cc2)n1`: 4.88% (inactive); for `COc1ccc(CCNC(=O)CCc2cn(C)c3ccccc23)c(OC)c1`: 6.58% (inactive); for `CC1(C)NC(=O)N(CC(=O)Nc2ccc(-c3ccccc3)cc2)C1=O`: -12.6% (inactive). Next, `Cc1ccc(NC(=O)c2ccn(C(=O)Nc3ccccc3)n2)c(C)c1`: 5.47% (inactive); `C#CCN(C[C@@H]1[C@@H](OC(=O)NC2CC2)[C@@H](OC(=O)NC2CC2)Cn2c(=O)ccc(=O)n21)S(=O)(=O)c1ccc(C)cc1`: 2.34% (inactive); `CN(C)C1=NC[C@H](Cc2ccccc2)N1CCc1ccc(F)cc1`: -88.4% (active). In the case of `O=S(=O)(c1cccc(C(F)(F)F)c1)N1c2ccccc2-n2cccc2C1c1cccnc1` (stereo unspecified), the activity change is -12.2% (inactive). Take `O=C(CCN1CCCCC1)Nc1ccc(F)c(F)c1`: the activity change was -2.99% (inactive).

These data come from PubChem BioAssay AID720551 (National Center for Advancing Translational Sciences (NCATS), 2013).
